According to PubChem BioAssay (EPA / NIEHS):
Active and inactive are the calls of the source. How the source made its calls: active means hit-call score of the fitted dose curve at least 0.9, where 1 is the maximum; inactive means score below 0.9.

Assay: Tanguay_ZF_120hpf_ANY: Oregon State University Tanguay Lab 120 Hour Post-fertilization zebrafish Assay for Any Mortality and Malformation (AID 2284404)
Method: Tanguay_ZF_120hpf is a whole embryo, multiplexed endpoint assay using zebrafish larvae exposed for 120 hours post fertilization on a 96-well plate.Tanguay_ZF_120hpf_ANY is one of one assay component(s) measured or calculated from the Tanguay_ZF_120hpf assay. It is designed to make measurements of developmental malformations and mortality as detected with brightfield microscopy and combines scoring from 13 other assay components measuring more specific morphologies.Data from the assay component Tanguay_ZF_120hpf_ANY was analyzed into 1 assay endpoints. This assay endpoint, Tanguay_ZF_120hpf_ANY, was analyzed in the positive analysis fitting direction relative to DMSO as the negative control and baseline of activity. Using a type of morphology reporter, gain-of-signal activity can be used to understand changes in developmentals as they relate to the whole embryo. To generalize the intended target to other relatable targets, this assay endpoint is annotated to the zebrafish development intended target family, where the subfamily is embryonic morphogenesis and mortality.
Zebrafish husbandry: Tropical 5D wild-type adult zebrafish were housed in at an approximate density of 1000 per 100 gallon tank at the Sinnhuber Aquatic Research Laboratory, Oregon State University, Corvallis, OR. Each tank was kept at standard laboratory conditions of 28C on a 14-h light/10-h dark photoperiod in fish water consisting of reverse osmosis water supplemented with a commercially available salt (Instant Ocean). Spawning funnels were placed into the tanks the night prior, and embryos were collected and staged. To increase bioavailability, the chorion was enzymatically removed using pronase (63.6mg/ml, >/= 3.5U/mg, Sigma-Aldrich: P5147) at 4 hours post fertilization (hpf) using a custom automated dechorionator.Chemical exposures: Six hpf dechorionated embryos were placed 1 embryo per well in a 96-well plate prefilled with 90 ul of EM using automated embryo placement systems (AEPS). Ten microliters of each row of dilution plate 2 was added to 2 exposure plates. The final DMSO concentration used was 0.64% (vol/vol). Thirty-two embryos were also exposed to 5uM trimethyltin chloride (positive control). Plates were sealed to prevent evaporation and foil covered to reduce light exposure and kept in a 28C incubator. Embryos were statically exposed until 120 hpf. At 24 hpf, embryos were assessed for photomotor response using a custom photomotor response analysis tool (PRAT) and for developmental toxicity endpoints (MO24: mortality at 24 hpf, DP: developmental progression, SM: spontaneous movement, and NC: notochord distortion). At 120 hpf, locomotor activity was measured using Viewpoint Zebralab and assessed for 13 endpoints. Zebrafish acquisition and analysis program (ZAAP), a custom program designed to inventory, acquire, and manage zebrafish data, was used to collect developmental endpoints as either present or absent (i.e., binary responses were recorded). If mortality occurred for an embryo (at either 24 or 120 hpf), the non-mortality endpoints were not measured.

| Structure (SMILES) | outcome | AC50 |
| --- | --- | --- |
| O=C(O)C(F)(F)C(F)(F)C(=O)O | inactive |  |
| OCC(F)(F)OC(F)(F)C(F)(F)OC(F)(F)C(F)(F)OC(F)(F)CO |  | 18 µM (active) |
| OCC(F)(F)OC(F)(F)C(F)(F)OC(F)(F)C(F)(F)OC(F)(F)F | inactive |  |
| C=CC(=O)OCC(F)(F)C(F)F |  | 23.3 µM (active) |
| O=C(O)C=CC(F)(C(F)(F)F)C(F)(F)F | inactive |  |
| O=C(O)C(F)(OC(F)(F)C(F)(F)C(F)(F)F)C(F)(F)F (centres undefined) | inactive |  |
| COC(=O)C(F)(F)C(F)(F)OC(F)(C(F)(F)F)C(F)(F)OC(F)=C(F)F (centres undefined) |  | 22.2 µM (active) |
| FC(F)(F)C(F)(C(F)(F)F)C(F)(F)C(F)(F)CC1CO1 (centres undefined) | inactive |  |
| O=S(=O)(F)C(F)(F)C(F)(F)C(F)(F)C(F)(F)C(F)(F)C(F)(F)C(F)(F)C(F)(F)F | inactive |  |
| O=C(O)C(F)(F)OC(F)(F)C(F)(F)OC(F)(F)C(=O)O | inactive |  |
| NC(=O)C(F)(F)C(F)(F)F | inactive |  |
| O=C(O)C(F)(F)OC(F)(F)C(F)(F)OC(F)(F)F | inactive |  |
| CC(O)C(F)(F)C(F)(F)F (centres undefined) | inactive |  |
| OCC(F)(F)OC(F)(F)C(F)(F)OC(F)(F)CO | inactive |  |
